Composite z-score and z-score data for six molecules are collected here from PubChem BioAssay.

Activity calls are given as the source filed them. Unless noted, no rule for the calls is given here.

Test [1] is described as follows: compounds binding Alexa647 anti-His antibody – biochemical, small-molecule microarray, 635 nm fluorescence, artefact control for SMM control protein annotation, primary screen (AID 1128).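 Also: score merges feature fluorescence with signal-to-noise for each printed compound spot.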 The note with it: higher = more signal.
Test [2] deals with Human papillomavirus type 1a E7 protein (residues 1-88). The test can be described thus: HPV1a E7 small-molecule binders, primary screen, biochemical, small-molecule microarray, residues 1-88, 635 nm (AID 1129). The note with it: small-molecule microarray binding, fluorescence 635 nm; higher = more signal.
The target in test [3] is Focal adhesion kinase 1 (Homo sapiens) (UniProt Q05397). The test can be described thus: PTK2 protein binding on printed compound slides – biochemical, small-molecule microarray, 635/667 nm fluorescence, BSA, DTT, primary screen (AID 1130).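 Also: composite of spot emission at 667 nm and signal to noise over triplicate slides.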 The note with it: 635 nm fluorescence, higher = more signal.
Sequence of Focal adhesion kinase 1 (Homo sapiens) (Q05397 whole entry, looked up): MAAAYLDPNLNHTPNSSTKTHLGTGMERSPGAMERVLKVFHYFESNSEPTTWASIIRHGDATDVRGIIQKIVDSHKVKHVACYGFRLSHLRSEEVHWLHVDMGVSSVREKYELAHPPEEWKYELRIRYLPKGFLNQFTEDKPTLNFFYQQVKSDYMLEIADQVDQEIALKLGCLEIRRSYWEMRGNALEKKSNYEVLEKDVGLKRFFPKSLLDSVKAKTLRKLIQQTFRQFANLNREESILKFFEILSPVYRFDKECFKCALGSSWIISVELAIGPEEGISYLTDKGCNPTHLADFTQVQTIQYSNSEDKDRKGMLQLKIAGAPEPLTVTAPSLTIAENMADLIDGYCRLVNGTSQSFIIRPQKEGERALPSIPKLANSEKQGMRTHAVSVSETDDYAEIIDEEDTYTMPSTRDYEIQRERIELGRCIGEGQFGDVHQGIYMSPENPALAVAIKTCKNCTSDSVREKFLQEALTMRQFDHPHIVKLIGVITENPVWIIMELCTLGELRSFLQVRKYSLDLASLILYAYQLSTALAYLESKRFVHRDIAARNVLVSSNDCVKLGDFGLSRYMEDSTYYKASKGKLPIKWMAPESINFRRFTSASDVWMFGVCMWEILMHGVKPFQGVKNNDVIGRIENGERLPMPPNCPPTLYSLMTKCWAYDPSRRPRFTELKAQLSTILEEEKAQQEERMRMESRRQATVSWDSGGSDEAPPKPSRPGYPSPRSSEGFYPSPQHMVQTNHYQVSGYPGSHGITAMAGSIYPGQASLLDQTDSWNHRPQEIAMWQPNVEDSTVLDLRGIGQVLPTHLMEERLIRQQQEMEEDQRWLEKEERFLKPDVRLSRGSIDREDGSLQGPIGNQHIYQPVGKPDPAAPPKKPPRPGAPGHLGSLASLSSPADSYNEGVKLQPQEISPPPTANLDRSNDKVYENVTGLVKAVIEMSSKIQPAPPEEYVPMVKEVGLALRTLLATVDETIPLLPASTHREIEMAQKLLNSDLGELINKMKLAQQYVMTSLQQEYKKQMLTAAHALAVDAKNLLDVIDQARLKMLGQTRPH
In test [4] the test system is Fibrinogen (Alexa647-labelled). In words: Alexa647-fibrinogen binding to printed small molecules – biochemical, small-molecule microarray, 635/667 nm fluorescence, artefact control for SMM control-protein annotation, profiling panel (AID 1131).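 Also: z-score merges 667 nm fluorescence with per-spot signal-to-noise over triplicate slides.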 The note with it: fibrinogen-A647 binding fluorescence, higher = more signal.
Test [5] addresses Follistatin (Homo sapiens) (UniProt P19883). In words: FST protein binding to printed compounds – biochemical, small-molecule microarray, 635/667 nm fluorescence, primary screen (AID 1132). The note with it: 635 nm fluorescence, higher = more signal.
The target in test [6] is Fibroblast growth factor 2 (Homo sapiens) (UniProt P09038). In words: basic fibroblast growth factor binding to printed compounds – biochemical, small-molecule microarray, 635/667 nm fluorescence, primary screen (AID 1133). The following applies: FGF2, fluorescence 635/667, higher = more signal.
Sequence of Fibroblast growth factor 2 (Homo sapiens) (P09038 whole entry, looked up): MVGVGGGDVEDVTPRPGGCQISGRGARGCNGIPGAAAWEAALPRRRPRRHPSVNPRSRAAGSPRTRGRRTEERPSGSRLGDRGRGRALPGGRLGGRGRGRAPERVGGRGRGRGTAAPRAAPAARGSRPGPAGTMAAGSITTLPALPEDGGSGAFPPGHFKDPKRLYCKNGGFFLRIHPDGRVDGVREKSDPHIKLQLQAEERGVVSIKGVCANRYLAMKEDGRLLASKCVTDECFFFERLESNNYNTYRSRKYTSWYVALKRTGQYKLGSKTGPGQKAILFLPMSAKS
Test [7] can be described thus: JC-1 mitochondrial potential readout, lung cancer cells – cell-based, A549, JC-1 fluorescence, basal, 24 h, 100 nL, profiling panel (AID 1138).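 Also: A549 lung adenocarcinoma cells under basal conditions with no added stimulus; test concentration not given here.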 The following applies: higher = more signal.
Test [8] relates to Lefty1. The test can be described thus: Lefty1 protein binding to printed compounds – biochemical, small-molecule microarray, 635/667 nm fluorescence, primary screen (AID 1139). The note with it: fluorescence 635/667, higher = more signal.
The test system of test [9] is wheat germ agglutinin (Triticum aestivum), Alexa647-labelled. The test can be described thus: Alexa647-WGA lectin binding to printed small molecules – biochemical, small-molecule microarray, 635/667 nm fluorescence, artefact control for SMM control-protein annotation, profiling panel (AID 1140).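 Also: score merges 667 nm feature emission with signal to noise over triplicate slides.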 The following applies: WGA-A647 binding, 635 nm fluorescence, higher = more signal.

For test [10], the target named is Luciferin 4-monooxygenase (Photinus pyralis) (UniProt P08659). In words: inhibition of purified Photinus pyralis luciferase – biochemical, luminescence, purified enzyme, 2006 set, primary screen (AID 1141).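 Also: cell-free assay with purified firefly luciferase at 100 ng per well in PBS; test concentration not given here.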 The following applies: purified firefly luciferase, SteadyGlo luminescence, 30 min; higher = more signal, called active from +8 up or from −8 down.
Sequence of Luciferin 4-monooxygenase (Photinus pyralis) (P08659 whole entry, looked up): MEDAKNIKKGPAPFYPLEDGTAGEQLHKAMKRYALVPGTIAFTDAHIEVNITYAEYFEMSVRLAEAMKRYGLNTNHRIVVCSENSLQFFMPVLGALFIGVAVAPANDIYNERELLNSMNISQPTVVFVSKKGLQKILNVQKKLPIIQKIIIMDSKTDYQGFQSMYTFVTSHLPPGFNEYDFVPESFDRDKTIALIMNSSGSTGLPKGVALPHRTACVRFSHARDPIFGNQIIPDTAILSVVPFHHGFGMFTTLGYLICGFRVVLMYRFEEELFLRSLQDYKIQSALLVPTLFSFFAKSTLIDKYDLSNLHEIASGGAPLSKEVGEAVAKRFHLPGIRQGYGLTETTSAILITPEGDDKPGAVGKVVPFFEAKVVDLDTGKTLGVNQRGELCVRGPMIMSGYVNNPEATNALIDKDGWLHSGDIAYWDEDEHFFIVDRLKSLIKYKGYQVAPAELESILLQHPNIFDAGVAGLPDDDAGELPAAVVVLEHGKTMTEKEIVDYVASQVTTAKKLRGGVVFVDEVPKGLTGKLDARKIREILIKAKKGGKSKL
The test system of test [11] is Wnt5a (protein binding on small-molecule microarray). The test can be described thus: small molecules binding Wnt5a protein – biophysical, small-molecule microarray, 635/667 nm fluorescence, primary screen (AID 1142).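 Also: fluorescence read at 667 nm with signal to noise per printed feature.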 The note with it: 635 nm fluorescence, higher = more signal.
Test [12] can be described thus: ATP-based viability of Huh7 replicon cells – cell-based, CellTiter-Glo luminescence, basal, 48 h, cytotoxicity control for HCV replication inhibitor project, primary screen (AID 1143).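 Also: Huh7 hepatoma cells carrying a hepatitis C replication reporter with no stimulus; test concentration not given here.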 The following applies: higher = more signal, called active from +8 up or from −8 down.
Test [13] in a line: Pseudomonas biofilm growth suppression – PAO1 strain, BacTiter-Glo luminescence, LB-PBS, primary screen (AID 1144). The following applies: P. aeruginosa PAO1 biofilm, 12 h, higher = more signal.
Test [14] in a line: basal CRE-LacZ reporter activity in PC12 – cell-based, unstimulated, primary screen (AID 1145). The note with it: no forskolin, luminescence, 4.5 h, higher = more signal, called active from +8 up or from −8 down.
Test [15] is described as follows: forskolin-driven CRE-LacZ activity in PC12 – cell-based, CRE-LacZ reporter, forskolin-stimulated, primary screen (AID 1146).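 Also: PC12 cells with 6xCRE LacZ reporter stimulated by forskolin 10 µM; beta-galactosidase reporter signal reflecting CREB driven transcription.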 The note with it: luminescence, 4.5 h, higher = more signal, called active from +8 up or from −8 down.
Test [16] deals with Streptavidin (Streptomyces avidinii) (UniProt P22629). In words: compounds binding control protein streptavidin – biophysical, small-molecule microarray, 635/667 nm fluorescence, artefact control for SMM compound annotation, primary screen (AID 1147).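 Also: signal reflects streptavidin binding to arrayed compounds as a control protein.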 The note with it: higher = more signal.
Sequence of Streptavidin (Streptomyces avidinii) (P22629 whole entry, looked up): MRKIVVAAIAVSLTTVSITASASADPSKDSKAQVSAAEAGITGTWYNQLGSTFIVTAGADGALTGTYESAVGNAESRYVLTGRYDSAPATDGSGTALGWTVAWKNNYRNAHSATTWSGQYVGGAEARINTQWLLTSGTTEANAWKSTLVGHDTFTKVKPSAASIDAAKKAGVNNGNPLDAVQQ
Test [17] in a line: probe aInhba binding on compound microarray – biochemical, small-molecule microarray, 635/667 nm fluorescence, primary screen (AID 1148).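 Also: score merges 667nm spot fluorescence with signal-to-noise for antibody binding to printed compounds.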 The following applies: higher = more signal.
Test [18] has as its target Torsin-1A (Homo sapiens) (UniProt O14656). In words: TOR1A wild-type binding on microarray – cell lysate, small-molecule microarray, lysate, 635/667 nm, primary screen (AID 1149). The following applies: COS7 hTOR1A-WT lysate, 635 nm fluorescence, higher = more signal.
Test [19] has the same target. In words: torsin A mutant lysate binding on microarrays – cell lysate, small-molecule microarray, COS7 lysate, 635/667 nm fluorescence, primary screen (AID 1150).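 Also: score pools 667 nm emission and signal to noise measuring lysate protein binding.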 The note with it: COS7 hTOR1A mutant lysate, 635 nm fluorescence, higher = more signal.
The subject of test [20] is Sonic hedgehog protein (Shh). In words: Sonic hedgehog microarray binding compounds – biochemical, small-molecule microarray, 635/667 nm fluorescence, primary screen (AID 1151).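 Also: Shh protein binding to compounds spotted on small-molecule microarray slides; score combines spot fluorescence intensity with signal-to-noise across triplicate slides.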 The following applies: 635 nm fluorescence, higher = more signal.

Sequence of Follistatin (Homo sapiens) (P19883 whole entry, looked up): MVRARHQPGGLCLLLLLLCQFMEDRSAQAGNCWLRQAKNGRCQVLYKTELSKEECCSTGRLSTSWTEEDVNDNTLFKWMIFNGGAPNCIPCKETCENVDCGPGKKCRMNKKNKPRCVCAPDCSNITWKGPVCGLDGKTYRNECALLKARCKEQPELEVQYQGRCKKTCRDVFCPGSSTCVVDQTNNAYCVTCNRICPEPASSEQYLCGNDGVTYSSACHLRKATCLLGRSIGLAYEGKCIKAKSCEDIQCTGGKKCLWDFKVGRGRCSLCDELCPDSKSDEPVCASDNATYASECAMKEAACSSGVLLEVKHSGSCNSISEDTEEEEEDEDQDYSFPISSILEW
Sequence of Torsin-1A (Homo sapiens) (O14656 whole entry, looked up): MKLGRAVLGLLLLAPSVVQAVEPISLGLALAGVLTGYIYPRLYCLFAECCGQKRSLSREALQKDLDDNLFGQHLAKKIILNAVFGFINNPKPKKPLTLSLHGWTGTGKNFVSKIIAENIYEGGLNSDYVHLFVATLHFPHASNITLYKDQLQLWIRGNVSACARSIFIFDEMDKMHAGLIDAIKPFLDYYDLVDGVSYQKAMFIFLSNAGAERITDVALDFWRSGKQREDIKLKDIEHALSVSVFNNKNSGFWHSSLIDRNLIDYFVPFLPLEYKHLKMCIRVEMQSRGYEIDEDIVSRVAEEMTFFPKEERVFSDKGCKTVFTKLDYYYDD

Consider `COCC(=C=CC[C@@H](O)c1ccccc1OCCO)C[C@@H](O)c1cc(Cl)cc(Cl)c1O`, for which the composite z-score in test [1] amounted to 0.819; in test [2] it was 1.23; in test [3], 0.14; in [4] it was 0.867; in test [5], 1.24; in test [6], 1.21. Moreover, the composite z-score is 0.666 in [8]; 0.289 in test [9]; 0.539 in test [11]; 0.394 in test [16]; -0.0112 in [17]; 1.66 in test [18]. For the same molecule, the composite z-score in [19] was found to be 1.04; in [20], 2.07. The z-score was -0.41 in [7]; -1.02 (inactive) in [10]; -1.54 (inactive) in [12]; 0.112 (inactive) in test [13]; 15.6 (active) in test [14]; 0.789 (inactive) in test [15].
Turning to `CN(C)CCCNC(=O)[C@@]1(c2ccc([N+](=O)[O-])cc2)CC(=O)N(C2CCCCC2)[C@@H]1c1ccc(CO)cc1I`, the composite z-score in test [1] came to 1.48; in [2] it was 1.23; in test [3] it was 0.634; in test [4], 0.62; in [5] it was 0.336; in test [6], 0.225. In addition, the composite z-score in test [8] is 0.0773; in test [9] it was 0.701; in [11], -0.107; in test [16] it was 0.71; in [17], -0.016; in test [18], 0.343. The composite z-score in test [19] was determined as 0.306; in test [20], 0.279. Besides, the z-score is -2.36 in [7]; -0.907 (inactive) in test [10]; -5.87 (inactive) in test [12]; 0.262 (inactive) in test [13]; 0.378 (inactive) in test [14]; 0.519 (inactive) in test [15].
`COC(=O)[C@@]1(Cc2ccc(F)cc2)[C@H]2c3cc(C(=O)N4CCCC4)n(Cc4ccc(C)o4)c3C[C@H]2CN1C(=O)c1ccccc1`: the composite z-score in [1] was 1.69; in [2], 1.07; in [3], 1.05; in test [4], 0.952; in test [5] it was 0.4; in test [6], -0.708. The composite z-score was found to be 0.181 in [8]; 0.794 in test [9]; 0.709 in test [11]; 1.39 in test [16]; 0.0108 in test [17]; 0.19 in test [18]. Further, the composite z-score was 0.322 in [19] and -0.704 in [20]. Moreover, the z-score in test [7] was 0.821; in [10] it was -13.4 (active); in test [12] it was -2.77 (inactive); in test [13], 0.82 (inactive); in test [14] it was -0.182 (inactive); in [15], -1.19 (inactive).
Take `O=C1c2ccccc2[C@](Cc2ccccc2I)(C(=O)NC2CC2)[C@H](c2ccc(CO)cc2)N1C1CCCCC1`: the composite z-score is 2.63 in [1]; 1.24 in [2]; 0.548 in test [3]; 0.806 in test [4]; 1.27 in [5]; 1.09 in test [6]. Also, the composite z-score in test [8] was determined as 0.593; in [9], 0.993; in [11] it was 0.557; in [16], 1.05; in test [17], 0.306; in test [18], 0.414. For the same molecule, the composite z-score was determined as 0.68 in [19] and 1.06 in test [20]. In addition, the z-score was 2.01 in test [7]; -0.912 (inactive) in test [10]; -3.43 (inactive) in test [12]; 0.214 (inactive) in test [13]; 0.531 (inactive) in test [14]; 0.424 (inactive) in [15].
Turning to `COCCOC(=O)N1C(=O)[C@@]2(c3cc(C#Cc4ccc(OC)cc4)ccc31)[C@H](c1ccccc1OCCO)N1[C@H](c3ccccc3)[C@H](c3ccccc3)OC(=O)[C@H]1[C@@H]2C(=O)N1CCN(c2ncccn2)CC1`, the composite z-score in test [1] was 2.12; in test [2] it was 1.18; in test [3] it was 0.863; in [4] it was -0.134; in [5], 0.803; in test [6] it was 0.404. The composite z-score was 0.361 in test [8]; 0.816 in test [9]; 0.418 in test [11]; 0.226 in [16]; -0.0405 in test [17]; 0.617 in test [18]. In addition, the composite z-score in test [19] came out at 0.374; in test [20] it was 1.05. The z-score in [7] is -1.18; in [10], -1.1 (inactive); in [12] it was -0.915 (inactive); in test [13], -0.418 (inactive); in test [14], -0.199 (inactive); in test [15], 0.298 (inactive).
As to `COc1cc(CO)cc(I)c1O[C@H]1C=C(C(=O)NCCO)C[C@@H](N(CCN2CCOCC2)C(=O)C2CCOC2)[C@@H]1O` (stereo not given in full), the composite z-score in [1] was -0.504; in test [2], -0.233; in test [3] it was -0.508; in [4] it was 0.651; in [5] it was 0.581; in test [6], 0.675. Besides, the composite z-score in [8] was 0.792; in test [9], -0.201; in test [11] it was -0.31; in test [16], -0.512; in test [17], -0.0195; in [18], 0.055. For the same molecule, the composite z-score in test [19] was found to be 0.399; in test [20] it was 0.309. Moreover, the z-score was 1.86 in test [7]; -1.13 (inactive) in [10]; -0.846 (inactive) in [12]; 0.367 (inactive) in [13]; 0.495 (inactive) in test [14]; -1.45 (inactive) in test [15].
